Test results from PubChem BioAssay AID1671448 (Corson Lab, School of Medicine, Indiana University, 2021).
Out of some 20,000 compounds screened, about 660 (3.3%) were called active.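 Rule for the calls: active = enzyme reaction rate more than 3 SD below the solvent-only control wells on the same plate; inactive = the rest.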 Shown is part of a subset that was picked to be rich in actives.

biological target: Ferrochelatase, mitochondrial (Homo sapiens) (UniProt P22830); assay: inhibitors of human ferrochelatase, primary screen, biochemical, purified FECH, Ni-mesoporphyrin absorbance (AID 1671448); conditions: Ni-mesoporphyrin absorbance 550 nm, screened at 10 µM (by protocol)
Sequence (P22830 whole entry, looked up): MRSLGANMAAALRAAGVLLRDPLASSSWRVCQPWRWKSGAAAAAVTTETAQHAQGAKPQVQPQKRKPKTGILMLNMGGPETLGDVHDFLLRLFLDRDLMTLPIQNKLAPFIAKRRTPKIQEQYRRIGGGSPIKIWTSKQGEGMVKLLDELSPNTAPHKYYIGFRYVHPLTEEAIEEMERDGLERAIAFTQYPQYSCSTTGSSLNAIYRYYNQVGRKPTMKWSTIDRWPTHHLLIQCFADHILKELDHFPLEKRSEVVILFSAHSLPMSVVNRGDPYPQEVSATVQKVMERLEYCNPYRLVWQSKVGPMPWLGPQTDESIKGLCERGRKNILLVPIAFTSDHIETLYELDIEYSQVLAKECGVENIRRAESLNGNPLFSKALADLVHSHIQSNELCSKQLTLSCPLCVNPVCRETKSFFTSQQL

outcome, active:
Cc1cc(F)cc(-c2c(-c3ccccc3)ncn2CCN2CCC(O)CC2)c1
CCc1cc(Sc2ccccc2NC(=O)c2cccc(Cl)c2)n2nc(C)nc2n1
O=S(=O)(NCCn1c(-c2ccccc2)nc2cccnc21)c1ccc(Br)cc1
Cc1ccc(C)c(N2C(=O)N(Cc3cc(F)cc(F)c3)c3ccccc3S2(=O)=O)c1
CCc1ccc(NC(=O)CN2CCN(Cc3cccc(C)c3)S2(=O)=O)cc1
Cc1ccc(C2=CC(c3ccc(C)cc3)n3nc(NC(=O)c4ccco4)nc3N2)cc1 (stereo not drawn)

outcome, inactive:
CCOc1cc(-c2c(-c3ccccc3)ncn2Cc2c(C)n[nH]c2C)ccc1OC
CCCC(=O)NC1CC(=O)N(c2ccc(OCC)cc2)C1 (stereo not drawn)
CCn1ccc(-c2n[nH]c(=O)n2Cc2ccccc2F)n1
CCCS(=O)(=O)N1CCC(n2c(C(F)(F)F)nc3cccnc32)CC1
COc1cccc(C(=O)N(Cc2nc3nc(C)cc(C)n3n2)c2ccccc2)c1
COc1ccc(Nc2cc(C)nc(Nc3ccc(NC(=O)c4ccc(C)cc4)cc3)n2)cc1
COc1ccccc1C(=O)Nc1ccccc1Sc1c(C)c(C)nc2nc(-c3ccccc3)nn12
Cc1cc(C)n2nc(CN(C(=O)c3ccco3)c3ccc(Cl)cc3)nc2n1
NC(=O)c1cccc(CC2CCN(C(=O)CCc3cn4ccccc4n3)C2)c1 (stereo not drawn)
COc1ccc(CNC(=O)N2CCN(c3cc(-c4ccc(OC)cc4)ncn3)CC2)cc1
CCn1c(=O)n(-c2ccc(C)c(C)c2)c2nc(-c3ccc(F)cc3F)nc(C(N)=O)c21
NC(=O)c1cccc(CC2CCN(C(=O)c3cnn4cccnc34)C2)c1 (stereo not drawn)
O=C1CN(Cc2c(F)cccc2Cl)S(=O)(=O)c2ccccc2N1Cc1ccccc1
Cc1ccc2c(CC(=O)NCc3csc(C)n3)cc(=O)oc2c1
CCn1c(=O)n(-c2ccc(C)c(C)c2)c2nc(-c3cccc(F)c3F)nc(C(N)=O)c21
CCOc1c(N2CCc3ccccc3C2)c(=O)c1=O
COC(=O)c1ccc(NC(=O)CN2CCN(Cc3ccc(C)cc3)S2(=O)=O)cc1
COCCNC(=O)C1(C)Cn2c(cc3ccsc32)C(=O)N1c1ccc(OC)cc1 (stereo not drawn)
Cc1cc(C)cc(C(=O)NCCn2c(-c3ccccc3)nc3cccnc32)c1
Cc1ccc(-c2cc(N3CCN(S(=O)(=O)c4ccccc4)CC3)ncn2)cc1
CCc1ccc(CNC(=O)Cn2c(=O)c3cnc(-c4ccccc4)nc3n(C)c2=O)cc1
O=C(CN1CCCN(Cc2cccc(F)c2)S1(=O)=O)Nc1ccc(Br)cc1
